# Bioassay records: PubChem BioAssay, National Center for Advancing Translational Sciences (NCATS)
# Most compounds without a hit are left out; they make up all but 19% or so of the library.
# Pf growth 96h: P. falciparum growth inhibition at 96 hour, primary screen for plastid delayed-death inhibitors; P. falciparum luciferase reporter growth, 96 h; Potency, µM (highest dose often 28.7 µM), for the others: at the highest dose activity change, negative = inhibition, hits mostly inhibitors; 320,000 tested, 6.9% active; further: potency means the concentration at half of the fitted maximal effect; on the % scale 0 is the no-effect control and ±100 the full control effect
#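 P. falciparum expressing integrated firefly luciferase grown in erythrocytes (2% hematocrit, 0.05% parasitemia final) with compounds for 96 hours at 37 C, 5% CO2. Growth inhibition read as loss of luminescence after adding luciferase detection reagent.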
# Cycloheximide cs: counter-screen hit for Shiga toxin inhibitors, cycloheximide; cell reporter, cycloheximide protein synthesis inhibition counterscreen; max response, %; 300,000 tested, 12% active; AID 2314; in the data active means max response mostly above about 13%, no sharp cut-off; inactive means mostly below about 14%; further: read at 38.3 µM for the half of the compounds with a filed dose; 0% is about no effect
# Shiga inhibitor: Shiga toxin inhibition. Vero cells, Shiga toxin protein synthesis inhibition reporter. inhibition, % at 38.7 µM. 290,000 tested, 9.2% active. AID 2315; in the data active means inhibition mostly above about 28%, no sharp cut-off; inactive means mostly below about 43%; further: 0% is about no effect
# Pf growth 48h: P. falciparum growth inhibition at 48 hours (one generation); P. falciparum luciferase growth in erythrocytes, 48 h; Potency, µM (top dose mostly 28.7 µM), for the others: top-dose activity change, negative = inhibition, usual class: inhibitors; 310,000 tested, 5.9% active; further: potency means the concentration at half of the fitted maximal effect; on the % scale 0 is the no-effect control and ±100 the full control effect
#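 Luminescence readout; reporter = integrated firefly luciferase in P. falciparum. RBC culture at 2% hematocrit, 0.1% parasitemia final, 37 C/5% CO2; decreased signal taken as growth inhibition.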
# MARV entry inh: blocks Marburg virus binding to or entry into cells | Marburg virus pseudotyped entry inhibition, cell reporter | Potency, µM (highest dose often 37.8 µM), for inactives: at the highest dose activity change, negative = inhibition, most hits filed as inhibitors | 300,000 tested, 1.8% active | AID 540276; calls by dose curve; tested in HEK293 cells; further: potency means the concentration at half of the fitted maximal effect; on the % scale 0 is the no-effect control and ±100 the full control effect
# LASV entry inh: inhibitors of Lassa virus binding or cell entry; Lassa virus pseudotype entry inhibition, cell reporter; Potency, µM (top dose mostly 37.9 µM), for inactives: top-dose activity change, negative = inhibition, most hits filed as inhibitors; 300,000 tested, 1.2% active; AID 540256; calls by dose curve; tested in HEK293 cells; further: potency means the concentration at half of the fitted maximal effect; on the % scale 0 is the no-effect control and ±100 the full control effect; nearly all actives have a fitted effect of over 50% in size
# * = called active by the depositor; ? = inconclusive; . = not tested or not shown; ! = a repeat was not active; [ ] = dose if it differs, or a comment. Unless noted, the call rests on the fitted dose curve; in most records, active means well fitted inhibition curve with a large enough effect; inconclusive means small, poorly fitted or top-dose-only effect, or another doubt; inactive means no such curve, though single readings can be large or run the other way.
SMILES,Pf growth 96h,Cycloheximide cs,Shiga inhibitor,Pf growth 48h,MARV entry inh,LASV entry inh
O=C(O)c1cccc(NC(=O)C2CCCO2)c1 (stereo not given),31%,4,25,.,0%,2%
CC(C)(C)c1csc(NC(=O)Cc2cccs2)n1,-9%,33*,61*,12%,19%,?
Cc1nc2sc(C(N)=O)c(N)c2c(C)c1CC(=O)c1ccccc1,-34%[5.75 µM],30*,92*,33%,0%[46.1 µM],-20%[46.1 µM]
O=C(CN1CCC2(CC1)OCCO2)c1ccc2cc[nH]c2c1,21%,11,-4,34%,?,26%[14.3 µM]
O=C(CSc1nccn1Cc1ccco1)Nc1ccccc1C(F)(F)F,-2%,28*,21,7%,?,1%
C[C@]12CCC3=C4CCC(=O)C=C4CC[C@H]3C1CC[C@@H]2O (stereo not given in full),4%,-2,6,18%,2%,1%
CCn1c(=O)cc(SCC(=O)Nc2ccc3c(c2)OCO3)c2ccccc21,9%,9.9*,25,23%,-3%,16%
Cc1nn(CCCC(=O)NCCc2ccccc2)c(=O)c2nccn12,12%,7,15*,14%,.,.
COc1cc(S(=O)(=O)NC2CCCC2)ccc1-n1cnnn1,-1%,-6,12,8%,?,11%[46.1 µM]
Cc1ccc(-c2nnnn2-c2ccc(C)cc2)cc1,0%,11,23,-4%,0%[46.1 µM],-11%
COc1ccc(C2C(C(=O)c3cc4cccc(OC)c4o3)=C(O)C(=O)N2CCCN(C)C)cc1OC (stereo not given),42%,-3,-10,10%,-4%,.
Cc1cc(C(F)(F)F)n2ncc(-c3ccc(F)cc3)c2n1,4%,6,2,.,5%,-13%
Cc1ccc(-c2cn3cccnc3n2)cc1NC(=O)Cc1ccccc1,.,.,.,.,.,2%[46.1 µM]
COC(=O)CCC(=O)NNC(=O)C1CC1(c1ccccc1)c1ccccc1 (stereo not given),10µM*,-4,-6,18%,.,.
CCCC(=O)c1cn(CC(=O)OC)c2ccccc12,1µM*,-2,10,7%,-1%,13%
C#CCOCCOCCOCCNc1nc(N2CCN(C(=O)CCCCCCCCCCNC(=O)[C@H](CO)n3cc(CCCSC)nn3)CC2)nc(N2CCN(C(=O)CCCCCCCCCCNC(=O)[C@H](CCCCN)n3cc(C[C@@H](C)CC)nn3)CC2)n1,1.9µM*,.,.,1.3µM*,.,.
Cc1ccc2nc(SCC(=O)N(CC(C)C)c3c(N)n(Cc4ccccc4)c(=O)[nH]c3=O)[nH]c2c1,-14%,9,-9,-3%,.,.
Cc1nn(-c2cccc(Cl)c2)c(Cl)c1/C=N/NC(=O)c1cccnc1,44%,17*,22,8%,-12%,3%
CCc1ccc(S(=O)(=O)NCCc2cn3ccsc3n2)cc1,.,.,.,.,.,1%[46.1 µM]
Cc1ccc(NCc2nc3ccccc3n2C)cc1C,-21%,46*,.,176%,-20%,-2%
COc1ccc(-c2nc(-c3ccncc3)no2)cc1,101%,53*,88*,58%,.,.
CCOc1ccc(NC(=O)c2cccc(NC(=O)c3ccccc3)c2)cc1,?,17*,53*,?,?,6%
O=C(CCNC(=O)c1ccccc1Cl)Nc1cc(C(F)(F)F)ccc1Cl,4%,-2,7,17%,-9%,?
COc1ccc(OC)c(NC(=O)c2[nH]c(C)c(C(C)=O)c2C)c1,49%,11,29,37%,-16%,4%
c1ccc2c(c1)[nH]c1c3ccccc3sc21,101%,41*,72*,67%,.,.
SMILES,Pf growth 96h,Cycloheximide cs,Shiga inhibitor,Pf growth 48h,MARV entry inh,LASV entry inh
CN(C)CCCOC(=O)C1c2ccccc2Oc2ccccc21,1%,-4,-9,-7%,-7%,3%
COc1ccc2[nH]c(=O)c(-c3noc(-c4ccccc4)n3)cc2c1,?,66*,106*,?,15%,0%
O=C(NCCCN1CCOCC1)C(=O)N/N=C/c1ccccc1Cl,1%,19*,21,20%,.,.
CCOc1ccc(CCNC(=O)COC(=O)c2ccc(Cl)nc2)cc1OCC,4%,.,.,?,12%,?
CCCCOC(=O)C1=C(C)Nc2ncnn2C1c1ccc(OC)c(OC)c1OC (stereo not given),7%,-4,-1,-13%,-36%,-6%
c1coc(CSc2ncnc3c2oc2ccccc23)c1,152%,57*,85*,132%,1%[46.1 µM],12%
N#CC(C#N)=Cc1ccc(-c2ccc(S(=O)(=O)N=C(N)N)cc2)o1,?,-1,-11,?,?,-12%
COc1cccc2cc(C(=O)NCC3CCCO3)c(=O)oc12 (stereo not given),.,30*,33,27%,?,8%
Nc1ccc2c(c1)sc1ccccc12,?,58*,82*,-9%,?,?
CC(=O)c1ccc(NC(=O)c2cc(C)nn2-c2ccccc2)cc1,.,.,.,.,?,-3%[46.1 µM]
COC(=O)c1sc(-c2ccc(Cl)cc2)cc1NC(=O)c1ccccc1C(=O)O,67%,31*,72*,62%,-8%[46.1 µM],11%
O=C(COc1ccc(Br)cc1)NN1C(=O)c2ccccc2C1=O,.,.,.,.,-7%[46.1 µM],-3%
CC(=O)Nc1ccc(S(=O)(=O)N[C@@H](C)C(=O)N(C)Cc2cccs2)cc1,-24%,.,.,-5%,.,.
CC12CCC(C(=O)Nc3nccs3)(OC1=O)C2(C)C (stereo not given),-5%,13,-10,4%,1%,?
COc1cccc(CC2(CO)CCCN(Cc3cn[nH]c3-c3ccc(F)cc3)C2)c1 (stereo not given),256%,-3,-11,?,?,13%
CCc1ccc(C(=O)CN2C(=O)C(C)N(c3ccc(C)cc3)C2=O)cc1 (stereo not given),25%,9,14,14%,-4%[46.1 µM],-1%
N/C(=N\OC(=O)c1cccc2ccccc12)c1cccc([N+](=O)[O-])c1,78%,10,17,56%,-21%,-25%
O=C(CCNS(=O)(=O)c1ccc2c(c1)CCN2C(=O)C1CC1)N1CCN(c2ccccc2F)CC1,.,.,.,.,.,-10%[46.1 µM]
Clc1ccc(-c2nc3ncccn3c2Nc2ccc3c(c2)OCO3)cc1,4.1µM*,29,-3,4.1µM*,?,-16%
O=C1CCC(=O)N1c1cccc(OS(=O)(=O)c2ccccc2)c1,-2%,-1,2,-2%,?,24%
CCc1ccc2oc(-c3cc(N)ccc3O)nc2c1,?,18*,15,-15%,?,?
CSc1ccc(S(=O)(=O)NC(C)c2ccccc2)cc1 (stereo not given),9%,1,38,9%,-16%[46.1 µM],-18%[46.1 µM]
O=C(/C=C/c1ccccc1)NCCc1nc2ccccc2[nH]1,-15%,-3,-10,-2%,-9%[46.1 µM],3%
CC(C)(C)c1ccccc1NC(=O)c1cccnc1,-26%,-1,-1,4%,1%,-15%
